TCR activator – Activators of T cell receptors: qHTS campaign. 330,000 tested, under 10 active. AID 504894, 2011. primary human leukocytes, anti-CD3, IL-2 HTRF, 48 h. Potency, µM (titrated, usually from 9.22 µM), without a hit: top-dose activation of IL-2 secretion, usual class: activators; active means well fitted activation curve with a large enough effect; inconclusive means small, poorly fitted or top-dose-only effect, or another doubt; inactive means no such curve, though single readings can be large or run the other way; further: % of control where 0% means no effect
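Primary human leukocytes receive a-CD3 beads and test compound and are incubated 48 hr. Secreted IL-2 is then assayed by HTRF, measuring 665nm acceptor emission after 320nm excitation of the europium donor.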
gsp antag – qHTS for Antagonists of gsp, the Etiologic Mutation Responsible for Fibrous Dysplasia/McCune-Albright Syndrome: qHTS. gsp-mutant cells, cAMP HTRF, 30 min. Potency, µM (titrated, usually from 76.9 µM), for the others: top-dose activity change, negative = inhibition, usual class: inhibitors. hit rate 0.4% among 340,000. AID 624288, 2012; calls by dose curve; cell line not stated here;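 further: intracellular cAMP measured with PDE inhibitor Ro 20-1724 present during compound exposure; potency means the concentration at half of the fitted maximal effect; on the % scale 0 is the no-effect control and ±100 the full control effect; nearly all actives have a fitted effect of over 65% in size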
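Measurement of cellular cAMP by homogeneous time-resolved fluorescence following a 30 min compound exposure at 37C. The PDE inhibitor […] was present throughout; the assay buffer was DPBS with 0.05% BSA and 0.005% Tween 20.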
TSHR antag – Antagonists of the Thyroid Stimulating Hormone Receptor: HTS campaign; hit rate 0.2% among 330,000; TSHR-expressing cells, TSH-stimulated cAMP HTRF, 2 h; stronger effect = lower value; activity change, negative = inhibition, % at 11.5 µM; Thyrotropin receptor (Homo sapiens), P16473; AID 504810, 2011;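 active means activity change below a set negative limit, meaning inhibition stronger than a set level, cut at about -70% in these data; inconclusive means activity change between two set negative limits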; further: on the % scale 0 is the no-effect control and ±100 the full control effect
Target sequence (P16473 whole entry, looked up): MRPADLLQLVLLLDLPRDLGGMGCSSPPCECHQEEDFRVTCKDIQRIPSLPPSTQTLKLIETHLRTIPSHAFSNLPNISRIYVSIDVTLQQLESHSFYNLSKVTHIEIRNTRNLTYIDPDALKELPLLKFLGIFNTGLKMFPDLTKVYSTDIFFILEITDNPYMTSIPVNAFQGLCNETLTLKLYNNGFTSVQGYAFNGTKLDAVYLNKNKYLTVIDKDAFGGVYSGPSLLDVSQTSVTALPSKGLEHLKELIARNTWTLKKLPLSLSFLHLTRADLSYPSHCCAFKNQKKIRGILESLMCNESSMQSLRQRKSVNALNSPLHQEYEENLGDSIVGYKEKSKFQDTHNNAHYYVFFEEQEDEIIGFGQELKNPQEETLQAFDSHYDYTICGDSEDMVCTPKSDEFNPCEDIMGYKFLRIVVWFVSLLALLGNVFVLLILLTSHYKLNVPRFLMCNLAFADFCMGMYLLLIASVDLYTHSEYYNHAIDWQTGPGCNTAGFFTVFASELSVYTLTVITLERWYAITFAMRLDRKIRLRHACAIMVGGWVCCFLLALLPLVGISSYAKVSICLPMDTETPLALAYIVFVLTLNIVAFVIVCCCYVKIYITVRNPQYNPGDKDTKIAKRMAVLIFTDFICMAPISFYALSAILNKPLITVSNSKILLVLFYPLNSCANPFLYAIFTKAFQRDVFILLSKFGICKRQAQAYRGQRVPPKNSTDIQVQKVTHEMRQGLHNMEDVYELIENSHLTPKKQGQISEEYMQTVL
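Inhibition of cAMP made by TSHR-expressing cells under TSH stimulation (4nM final, EC80; 2 h, 37 deg C) is quantified with a one-step lysis HTRF kit, anti-cAMP cryptate versus cAMP-d2.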
Pin1 inh – qHTS Assay to Find Inhibitors of Pin1. Pin1 FP peptide displacement, HiFluor488, 10 min. hit rate 0.009% among 390,000. Potency, µM (top dose mostly 115 µM), inactives show at the highest dose activity, negative = inhibition, actives largely listed as inhibitors. Peptidyl-prolyl cis-trans isomerase NIMA-interacting 1 (Homo sapiens), Q13526; active means well fitted inhibition curve with a large enough effect in the polarisation, with a control signal flat, not every such curve was filed as active; inconclusive means small, poorly fitted or top-dose-only effect, or effect the other way, or a change in a side signal; inactive means no such curve, though single readings can be large or run the other way; the % refers to the polarisation; further: potency means the concentration at half of the fitted maximal effect; on the % scale 0 is the no-effect control and ±100 the full control effect
gsp agonist – qHTS for Agonist of gsp, the Etiologic Mutation Responsible for Fibrous Dysplasia/McCune-Albright Syndrome: qHTS | Potency, µM (highest dose often 76.9 µM), without a hit: top-dose activation (cAMP increase), most hits filed as activators | hit rate 0.13% among 340,000 | gsp mutant cells, cAMP HTRF, 30 min; active means well fitted activation curve with a large enough effect; inconclusive means small, poorly fitted or top-dose-only effect, or another doubt; inactive means no such curve, though single readings can be large or run the other way; cell line not stated here;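 further: phosphodiesterase inhibitor Ro 20-1724 added with compounds to block cAMP breakdown; potency means the concentration at half of the fitted maximal effect; nearly all actives have a fitted effect of over 60% in size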
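Cells stably selected in G418 were plated at 2000/well, grown 16-24 hr, then given compounds in DMSO with the PDE inhibitor […] (300 uM solution added) for 30 min at 37C; cAMP was read by HTRF.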
Active calls of the source: *; u = inconclusive; x = no result shown; [ ] = remark or other dose. A selection: hits, their analogues and other compounds. The true share with any hit is near 0.63%.

SMILES | TCR activator | gsp antag | TSHR antag | Pin1 inh | gsp agonist
CN(C)S(=O)(=O)N1CCC(Oc2cccc(C(=O)NCCC3=CCCCC3)c2)CC1 | 3.9% | 35.5µM* | u | 9.7% | -38.5%
O=C(/C=C/c1ccc(Cl)cc1Cl)NCCSc1ccccc1 | 2.9%[46.1 µM] | 44.7µM* | -23.5 | 0.5% | u
Cc1cc(Cl)ccc1OC(C)C(=O)Nc1ccc(S(=O)(=O)N2CCOCC2)cc1 (centres undefined) | 5.3% | -5.1% | x | 28.8% | 18.3%
O=C(C1=C(O)C(=O)N(CCN2CCOCC2)C1c1cccnc1)c1cc2ccccc2o1 (centres undefined) | -2.2% | 19.4% | -5.7 | -5.8% | u
CCC1=C(OC(=O)N(CC)CC)N2C(=O)OC(=NCCc3c[nH]c4ccccc34)[C@]2(Cc2ccccc2)[C@H]2C1=CC[C@H]1C(=O)NC(=O)[C@H]12 | -3.9% | 11.2µM* | 10.3 | 55.9% | -2.4%
O=C(NCc1ccccc1F)c1sc2ncccc2c1-n1cccc1 | x | x | x | 3.7% | x
CC(=O)Nc1ccc(S(=O)(=O)Nc2nc3ccccc3nc2Cl)cc1 | -4.5% | 8.9% | -3.9 | -4.5% | 7.94µM*
COc1cc([N+](=O)[O-])ccc1NC(=O)COC(=O)c1n[nH]c2ccccc12 | -8.9%[46.1 µM] | 39.8µM* | -6.1 | 25.7% | 8.2%[15.4 µM]
N#C/C(=C(/O)c1ccc2c(c1)OCO2)c1nc2cc(C(F)(F)F)ccc2s1 | 2.0% | 35.5µM* | u | 5.8% | -2.9%
c1ccc2c(c1)CCN(c1ncnc3c1[nH]c1ccccc13)C2 | -7.9% | u | u | 7.8% | 5.9%
c1ccc(CN2CCN(c3ncnc4c3[nH]c3ccccc34)CC2)cc1 | -3.3% | 31.6µM* | -31.6 | 1.3% | -31.2%
Cc1cccc(-n2nnnc2SCC(=O)NCCN2C(=O)CSC2=O)c1 | 0.9% | 1.5% | 17.4 | 3.0% | 5.0%
COc1ccc2cc(/C=C3\SC(=S)NC3=O)c(N3CCOCC3)nc2c1 | 3.5%[46.1 µM] | 35.5µM* | -80.3* | 61.1% | 24.3%
CN(C)S(=O)(=O)c1cccc(NC(=O)CCCSc2ccccc2)c1 | -5.4% | -10.9% | -23.6 | 0.5% | 0.2%[15.4 µM]
CCOC(=O)c1sc2nc(C)[nH]c(=S)c2c1C | -11.2% | 3.0% | 6.6 | 38.8% | 12.6µM*
Nc1ccc(-c2nc3cc(N)ccc3o2)cc1 | -4.4% | 15.3% | 21.6 | 0.5% | u
COc1ccccc1NC(=O)Cn1c(C)cc(=O)c2cccc(OC)c21 | 2.5% | 28.2µM* | -17.2 | 11.9% | 1.1%[15.4 µM]
Cc1nn(Cc2ccc(Cl)c(Cl)c2)c(C)c1NC(=O)c1cc(-c2ccco2)on1 | -3.9%[46.1 µM] | 31.6µM* | -22.9 | 64.8% | 4.5%
CC(=O)Oc1c(I)cc(I)cc1C(=O)Nc1ccc(Cl)cc1 | x | 35.5µM* | -106.4* | 7.4% | 6.6%[15.4 µM]
CCOC(=O)c1c(C)[nH]c(C(=O)COC(=O)CNS(=O)(=O)c2ccc(C)cc2)c1C | 4.2% | 31.6µM* | 9.6 | 41.9% | -17.2%
CCOC(=O)c1ccc(NC(=O)c2ccc3c(c2)C(=O)N(Cc2cccnc2)C3=O)cc1 | -4.2% | 35.5µM* | -18.0 | 22.3% | u
COc1cc(OC)c(NS(=O)(=O)c2ccc3oc(=O)c4ncn(C)c4c3c2)cc1Cl | x | x | x | 1.1% | x
COc1ccc(CN(Cc2cc3cccc(C)c3[nH]c2=O)C(=O)N(C)C)cc1 | -0.1% | -10.0% | -12.1 | -4.5% | -17.2%
COc1ccc(C(=O)Nc2cccc(NC(=O)c3cccs3)c2)cc1OC | 5.1% | -17.8% | -129.6* | -0.4% | 3.2%
CC(=O)c1c(C)[nH]c(C(=O)CN2CCN(S(=O)(=O)c3ccc(C(C)C)cc3)CC2)c1C | -0.5% | 35.5µM* | -2.4 | 3.0% | -13.6%
O=C(CCn1nnc2ccccc21)Nc1nnc(COc2ccccc2F)s1 | -2.0% | 0.6% | -6.7 | 0.1% | -1.8%
Cc1n[nH]c(C)c1N=Nc1ccc(Br)cc1 | -1.7% | 13.5% | -6.9 | 1.3% | -4.8%

High-throughput results from PubChem BioAssay.
